From PubChem BioAssay (Tox21) come the findings set out here.

SMILES strings stand for the structures. Results filed as inconclusive are left out. A number with no mark means an inactive call. The call rests on the fitted dose curve; in most records, active means well fitted cell-killing curve with a large enough effect in the repeat runs (not every such curve was filed as active); inconclusive means weak or mixed curves, or effect the other way; inactive means no such curve, though single readings can be large or run the other way.
On the % scale 0 is the no-effect control and ±100 the full control effect.

This test can be described thus: qHTS assay to identify small molecule antagonists of the farnesoid-X-receptor (FXR) signaling pathway - cell viability counter screen (AID 743221). Further: nearly all actives have a fitted effect of over 50% in size. To be noted: FXR-bla HEK293T viability, CellTiter-Glo luminescence, 16 h; series mostly up to 62.6 µM; activity change, negative = cytotoxicity: at the top concentration. From the text:
National Center for Advancing Translational Sciences [NCATS]
NIH Chemical Genomics Center [NCGC]
U.S. Environmental Protection Agency [EPA]
National Institutes of Environmental Health Sciences [NIEHS]
National Toxicology Program [NTP]
U.S. Food and Drug Administration [FDA]
The farnesoid-X-receptor (FXR), a nuclear hormone receptor, is highly expressed in liver, intestine, kidney and adrenal cortex. Natural ligands of FXR are the bile acids (Cholic acid, Chenodeoxy cholic acid etc). FXR is an important regulator of diverse metabolic pathways, including the bile acid homeostasis, lipid and glucose metabolisms. FXR regulates the expression of target genes by binding either as a monomer or as a heterodimer with the retinoid X receptor (RXR). Numerous studies have reported that FXR exerts protective function during cholestasis, diabetes, liver regeneration, and cancer. To identify compounds that inhibit FXR signaling, GeneBLAzer FXR-UAS-bla HEK 293T cell line (Invitrogen, Carlsbad, CA) containing a beta-lactamase reporter gene under the control of a UAS response element was used to screen the Tox21 10K compound library. The cytotoxicity of the Tox21 compound library against the FXR-bla cell line was tested in parallel by measuring the cell viability using CellTiter-Glo assay in the same wells.
Tox21 Assay Protocol Summary:
FXR-bla cells were dispensed at 5000 cells/5uL/well in 1536-well black wall/clear bottom plates using a Multidrop Combi (Thermo Fisher Scientific, Waltham, MA) dispenser. After the assay plates were incubated at 37 C and 5% CO2 for 5 h, 23 nL of compounds dissolved in DMSO, positive controls or DMSO only was transferred to the assay plate by a Pintool station (Kalypsys, San Diego, CA), followed by addition of 1 uL Chenodeoxycholic acid (50 uM, final concentration in the wells). The assay plates were incubated at 37C for 16 h. After 1 uL of LiveBLAzerTM B/G FRET substrate was added using a Bioraptr Flying Reagent Dispenser (FRD) workstation (Beckman Coulter, Indianapolis, IN), the plates were incubated at room temperature for 2 h, and fluorescence intensity was measured by an Envision plate reader (PerkinElmer, Shelton, CT). For cell viability readout that measures cytotoxicity, 4uL/well of CellTiter-Glo reagent was added into the assay plates using a Bioraptr FRD. After 30 min incubation at room temperature, the luminescence intensity in the plates was measured using a ViewLux plate reader (PerkinElmer).
Consider `CCCCNc1cc(C(=O)O)cc(S(N)(=O)=O)c1Oc1ccccc1`, for which the “activity change, negative = cytotoxicity” value was 0.257%. As for `Cc1cccc(C)c1NC(=O)CN1CCCCCC1`, the “activity change, negative = cytotoxicity” value is -7.69%.

For the molecule `O=C1CCCc2ccccc21`, the “activity change, negative = cytotoxicity” value is 0.703% [at 81.1 µM].

For `CC1(C)C(=O)N(Cl)C(=O)N1Br`, the “activity change, negative = cytotoxicity” value is 18.5%. In the case of `NC1=NCC2c3ccccc3Cc3ccccc3N12` (stereo not given) it was -6.61%.

As to `CO[C@@]1(NC(=O)CSCC#N)C(=O)N2C(C(=O)O)=C(CSc3nnnn3C)CS[C@@H]21`, the “activity change, negative = cytotoxicity” value was -5.72%. Then `CS(=O)(=O)c1ccc([C@@H](O)[C@@H](CF)NC(=O)C(Cl)Cl)cc1`, with 11.2%; and `ClC(Cl)Cl`, with -3.51%; and `Oc1ccccc1F`, with 10.4%. Then `CCCNC(C)C(=O)Nc1c(C)csc1C(=O)OC` (stereo not given), with 8.44%; and `C=CC(C)(O)CC/C=C(\C)CCC=C(C)C` (stereo not given), with -1.2%; and `NC(Cc1ccc(F)cc1)C(=O)O` (stereo not given), with -10% [at 5.95 µM]. On to `CC(C)C[C@H](NC(=O)OCC1c2ccccc2-c2ccccc21)C(=O)O`, for which the “activity change, negative = cytotoxicity” value is -0.838%. Then `O=c1[nH]cnc2c1ncn2[C@@H]1O[C@H](CO)[C@@H](O)[C@H]1O`, with 7.02%; and `CC(=O)OC1C2(C)CCC(C2)C1(C)C` (stereo not given), with -9.39%. Then `COc1ccc(Nc2ccc(OC)cc2)cc1`, with -3.82% [at 81.1 µM]. Then `C[C@@H](N)C(=O)O`, with 5.59%; and `C[C@@H]1CN(c2c(F)c(F)c3c(=O)c(C(=O)O)cn(C4CC4)c3c2F)C[C@H](C)N1`, with -3.59% [at 29.1 µM]. As to `COc1cc(Cl)ccc1Cl`, the “activity change, negative = cytotoxicity” value is 1.15% [at 81.1 µM]. With `Cc1ccc(C)c(N)c1`, the “activity change, negative = cytotoxicity” value was -3.32%. Then `Nc1ccc2ccccc2c1S(=O)(=O)O`, with 2.08% [at 81.1 µM].

Take `CC(C)NCC(O)COc1ccc(CCOCC2CC2)cc1` (stereo not given): the “activity change, negative = cytotoxicity” value was 0.644%. For `CCCCCCn1c(=O)c2c(ncn2C)n(C)c1=O`, the “activity change, negative = cytotoxicity” value is -2.88%. Then `COc1cc(N)c(Cl)cc1C(=O)NC1CCN(Cc2ccccc2)CC1`, with -2.98%; and `Cc1c[nH]c(=S)[nH]c1=O`, with -4.66%. Then `CCCCCCC`, with 11.3% [at 81.1 µM]; and `Cc1ccccc1C(=O)Nc1ccc(C(=O)N2CCCC(O)c3cc(Cl)ccc32)c(C)c1` (stereo not given), with -14.2%; and `Cc1cc(S(=O)(=O)O)c(N)cc1Cl`, with 2.72% [at 81.1 µM]. Take `C=CCCC=C`: the “activity change, negative = cytotoxicity” value is 6.88% [at 81.1 µM].

For the molecule `Cn1cnc2c(F)c(Nc3ccc(Br)cc3Cl)c(C(=O)NOCCO)cc21`, the “activity change, negative = cytotoxicity” value was -2.96%. Then `O=C1CCCCC1C1CCCCC1` (stereo not given), with 0.233%; and `CC(C)C(=O)OCC(C)(C)C(O)C(C)C` (stereo not given), with 14.2% [at 81.1 µM]; and `O=C(O)C(=O)Cc1c[nH]c2ccccc12`, with 4.89%. In the case of `CC[C@H]1CC[C@H](NCc2cc3c(cc2OC)[C@H]2C[C@H]2C(=O)N3C)[C@H](c2ccccc2)N1` it was -16.6%. On to `C=CCCCCCCCCO`, for which the “activity change, negative = cytotoxicity” value was 11.8%. Then `NC/C=C/C(=O)O`, with 6.24%; and `CCC(=O)O[C@]1(C(=O)SCF)[C@H](C)C[C@H]2[C@@H]3C[C@H](F)C4=CC(=O)C=C[C@]4(C)[C@@]3(F)[C@@H](O)C[C@@]21C`, with 4.79%; and `CC(=O)O[C@H]1CC[C@@]2(C)C(=CC[C@@H]3[C@@H]2CC[C@]2(C)C(C(C)=O)=CC[C@@H]32)C1`, with 4.17%. Then `NC(=O)NS(=O)(=O)c1ccc(Cl)cc1`, with 6.33%; and `CCN(CCCc1ccccc1)CCCc1ccccc1`, with -9.08%.
